Type in all cases: functional
Assay [1] deals with Solute carrier family 2, facilitated glucose transporter member 1 (Homo sapiens) (UniProt P11166). As to the kind of experiment: ST_JUDE_LEISH: Cytotoxicity at 2uM final concentration against transgenic Leishmania Mexicana promastigotes LmGLUT1 that are glucose transport deficient and complemented with the human glucose transporter GLUT1. Activity is measured by DNA content using SYBR green in vitro.

For assay [2], the target named is Hexose transporter 1 (Plasmodium falciparum) (UniProt O97467). As to the kind of experiment: ST_JUDE_LEISH: Cytotoxicity at 2uM final concentration against transgenic Leishmania Mexicana promastigotes LmPfHT that are glucose transport deficient and complemented with the Plasmodium falciparum hexose transporter. Activity is measured by DNA content using SYBR green in vitro.

Assay [3] addresses Glucose transporter (Leishmania mexicana) (UniProt O61059). As to the kind of experiment: ST_JUDE_LEISH: Cytotoxicity at 2uM final concentration against transgenic Leishmania Mexicana promastigotes LmGT2 that are glucose transport deficient and complemented with the L. Mexicana glucose transporter 2. Activity is measured by DNA content using SYBR green in vitro.

Values joined by “and” are separate entries in the source; they are usually repeats but may differ in a detail not shown here. Equal values may be shown once.

Chain of Solute carrier family 2, facilitated glucose transporter member 1 (Homo sapiens) (P11166 whole entry): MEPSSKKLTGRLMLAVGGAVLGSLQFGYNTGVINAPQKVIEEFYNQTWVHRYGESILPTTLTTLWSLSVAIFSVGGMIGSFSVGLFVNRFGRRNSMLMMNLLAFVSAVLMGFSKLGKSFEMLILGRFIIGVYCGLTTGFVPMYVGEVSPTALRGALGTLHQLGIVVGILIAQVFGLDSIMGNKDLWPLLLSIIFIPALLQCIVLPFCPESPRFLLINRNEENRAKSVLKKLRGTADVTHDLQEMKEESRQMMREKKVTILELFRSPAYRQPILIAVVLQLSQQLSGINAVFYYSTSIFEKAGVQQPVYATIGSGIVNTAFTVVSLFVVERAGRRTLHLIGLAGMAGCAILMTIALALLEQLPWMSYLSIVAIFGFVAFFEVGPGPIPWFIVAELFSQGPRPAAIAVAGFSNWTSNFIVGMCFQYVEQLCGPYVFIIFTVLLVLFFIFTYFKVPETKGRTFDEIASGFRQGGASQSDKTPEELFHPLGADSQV

`O=C1COc2ccccc2N1CCN1CCC(NCc2ccc(-c3cccs3)cc2)CC1`: the inhibition (as a rule, the relative decrease from the control value, in per cent) in assay [1] turned out to be 8.28%; in assay [2], 7.16%; in assay [3], 3.03%.
On to `NCc1cccc(-c2cccc(CN(C(=O)Nc3ccccc3)C3CCN(Cc4ccccc4)CC3)c2)c1`, for which the inhibition in assay [1] is 7.36%; in assay [2], 6.75%; in assay [3], 6.25%.
In the same order, the values of `CC(=O)C1(c2ccccc2)CCN(CCC2(c3ccc(Cl)c(Cl)c3)CN(C(=O)c3cccc(Cl)c3)CCO2)CC1` (centres undefined) are -0.25%, -2.92% and -1.43%.
Regarding `COc1ccc2[nH]cc(C3CC4CCC(C3)N4CCC3CCN(C(=O)/C=C/c4ccc(Cl)c(Cl)c4)CC3)c2c1` (centres undefined), the inhibition is -0.2% in assay [1], 1.01% in assay [2] and 0.71% in assay [3].
The matching figures for `COC(C(=O)OCCC1CCCN1C)(c1ccccc1)c1ccccc1` (centres undefined): -0.93%, -0.75% and -4.58%.
`Cc1c(C)c2c(c(C)c1O)CC[C@](C)(C(=O)NC1CCC(CN3CCC(c4c[nH]c5ccccc45)CC3)CC1)O2` (some centres undefined): the inhibition is -0.89% and 2.73% in assay [1]; 2.05% and 2.37% in assay [2]; -1.4% and -1.2% in assay [3].
In the case of `O=C(/C=C/c1ccc(Cl)c(Cl)c1)N1CCC(CN2CCC(c3c(Br)[nH]c4ccccc34)CC2)CC1`, the inhibition was determined as 2.44% in assay [1], 0.45% in assay [2] and 0.55% in assay [3].
The matching figures for `CC[C@H]1CN2CC[C@H]1C[C@H]2[C@H](O)c1cc(-c2ccc(SC)cc2)nc2ccc(OC)cc12`: 4.44%, 4.13% and 7.64%.
On to `O=C(/C=C/c1ccc(Cl)c(Cl)c1)NCC1CCC(CN2CCC(c3c[nH]c4ccccc34)CC2)CC1` (centres undefined), for which the inhibition in assay [1] was 2.37%; in assay [2] it was -3.01%; in assay [3], 1.76%.
Turning to `COC(=O)c1ccc(CC(C)NCC(O)c2cccc(C(F)(F)F)c2)cc1` (centres undefined), the inhibition was 2.79% and 2.21% and 1.58% in assay [1]; -0.93% and 1.17% and 2.06% in assay [2]; 2.89% and 0.72% and 2.04% in assay [3].
On to `O=C(Nc1cc(C(F)(F)F)cc(C(F)(F)F)c1)N1CCC(CN2CCC(c3c[nH]c4ccccc34)CC2)CC1`, for which the figures for the inhibition in assay [1], in assay [2] and in assay [3] were 2.61%, 3.46% and 1.9%, respectively.
In the same order, the values of `CCOC(C(=O)OCC1CCCN1C(C)C)(c1ccccc1)c1ccccc1` (centres undefined) are 3.57%, 3.09% and 1.53%.
For `CC[C@H]1CN2CC[C@@H]1C[C@H]2[C@H](O)c1cc[n+]([O-])c2ccc(OC)cc12`, the inhibition in assay [1] is -2.84%; in assay [2] it was -0.91%; in assay [3] it was -1.06%.
In the same order, the values of `Cc1cc(N(C)C2CCN(C)CC2)nc(Nc2ccc(Cl)cc2)n1` are 2.63%, -2.68% and -0.95%.
In the same order, the values of `Cc1c(C(=O)N[C@@H](C)c2ccccc2)c2cc(O)c(Br)cc2n1C1CCCCC1` are 2.84%, 2.43% and 3.33%.
Consider `O=C(/C=C/c1ccc(Cl)c(Cl)c1)NCCCCCN1C2CCC1CC(c1c[nH]c3ccc(O)cc13)C2` (centres undefined), for which the inhibition was 0.54% and -0.84% in assay [1]; 2.4% and -2.77% in assay [2]; -3.07% and -2.2% in assay [3].
With `CC[C@H]1CN2CC[C@@H]1C[C@H]2[C@H](O)c1cc(N2CCC(C)CC2)nc2ccc(OC)cc12`, the inhibition in assay [1] is 7.8%; in assay [2], 9.59%; in assay [3], 5.06%.
On to `O=C(/C=C/c1ccc([N+](=O)[O-])cc1)NC1CCC(CN2CCC(c3c[nH]c4ccccc34)CC2)CC1` (centres undefined), for which the inhibition in assay [1] was 2.8% and -1.4%; in assay [2], 1.89% and -2.18%; in assay [3] it was 0.45%.
As for `COC(=O)c1ccc(CC(C)NCC(O)c2ccc(Cl)c(Cl)c2)cc1` (centres undefined), the inhibition in assay [1] was 6.46%; in assay [2], 3.9%; in assay [3], 5.96%.
For the compound `CC[C@H]1CN2CC[C@H]1C[C@H]2[C@H](O)c1cc(/C=C/c2ccccc2)nc2ccc(OC)cc12`, the inhibition in assay [1] was 0.9%; in assay [2] it was -0.83%; in assay [3], -0.2%.
As for `Oc1ccccc1CNCC(O)c1cccc(C(F)(F)F)c1` (centres undefined), the results for the inhibition in assay [1], in assay [2] and in assay [3] were -0.54%, -1.26% and -1.55%, respectively.
The matching figures for `CC[C@H]1CN2CC[C@@H]1C[C@H]2[C@H](O)c1cc(-c2cccnc2)nc2ccc(OC)cc12`: 4.01%, 4.01% and 4.02%.
`COc1cc(C(=O)NC2CCC(CN3CCC(c4c[nH]c5ccccc45)CC3)CC2)cc(Cl)n1` (centres undefined): the inhibition in assay [1] was 1.3%; in assay [2], -0.71%; in assay [3], 2.31%.
With `O=C(NCC(=O)N1CCC[C@H]1C(=O)O)[C@@H](Cc1ccccc1)NC(=O)[C@@H]1CCCN1C(=O)CCCc1ccc(O)cc1`, the inhibition in assay [2] was -1.36%; in assay [3] it was -1.68%.
As for `O=C(/C=C/c1ccc(Cl)c(Cl)c1)N1CCC(CN2CCC(c3c[nH]c4cc5c(cc34)OCO5)CC2)CC1`, the figures for the inhibition in assay [1], in assay [2] and in assay [3] were 5.54%, 4.93% and 3.71%, respectively.
In the same order, the values of `O=C(CCC(=O)c1ccc2c3c(cccc13)CC2)NC1CCC(CN2CCC(c3c[nH]c4ccccc34)CC2)CC1` (centres undefined) are 3.08%, 3.49% and 4.96%.
In the same order, the values of `CS(=O)(=O)Nc1ccc2[nH]cc(C3CCN(CC4CCC(NC(=O)/C=C/c5ccc(Cl)c(Cl)c5)CC4)CC3)c2c1` (centres undefined) are 0.82%, 6.93% and -0.55%.
In the case of `CC[C@H]1CN2CC[C@H]1C[C@H]2[C@H](O)c1cc(Cl)nc2ccc(OC)cc12`, the results for the inhibition in assay [1], in assay [2] and in assay [3] were 2.23%, 1.71% and 1.61%, respectively.
In the same order, the values of `CN1CC=C(c2csc3ccc(NC(=O)Nc4ccc(-c5ccncc5)c(Cl)c4)cc23)CC1` are 0.03%, -0.33% and 0.2%.
In the case of `COC(=O)c1ccc(CC(C)NCC(O)c2ccccc2Cl)cc1` (centres undefined), the inhibition in assay [1] came out at 0.96%; in assay [2] it was 0.22%; in assay [3] it was 1.21%.
For `O=C(/C=C/c1ccc(Cl)c(Cl)c1)NCC1CCCC(CN2CCC(c3c[nH]c4ccccc34)CC2)C1` (centres undefined), the inhibition in assay [1] came out at 2.54%; in assay [2] it was 3.43%; in assay [3], 0.26%.
The matching figures for `O=C(NC1CCC(CN2CCC(c3c[nH]c4ccccc34)CC2)CC1)c1cn(Cc2ccccc2)c2ccccc12` (centres undefined): 0.71%, 1.32% and -1.09%.
In the same order, the values of `NC1=NC2(CCCC2)N(c2ccc(Cl)cc2)C(N)=N1` are 3.05%, 4.23% and 3.83%.
Consider `O=C(CNC1CCCCC1)c1ccc(O)c(O)c1`, for which the inhibition is 75.2% in assay [1], 87.1% in assay [2] and 77.4% in assay [3].
In the same order, the values of `O=C(NC1CCC(CN2CCC(c3c[nH]c4ccccc34)CC2)CC1)c1ccc(-c2ccccc2[N+](=O)[O-])o1` (centres undefined) are 3.68%, 1.85% and -0.67%.

Values taken from ChEMBL document CHEMBL3433997, “St. Jude Leishmania screening dataset” (2016).
